TWEAK-Fn14 inh = inhibitors of TWEAK-Fn14 signaling, primary screen, luciferase reporter cells, uHTS; TWEAK-stimulated Fn14 reporter cells, luciferase luminescence, 8 h; inhibition, % at 10 µM; actives 2% (n = 360,000); AID 1159606, 2016; in the data active = inhibition above about 50%
TRPM1 prom inh = inhibitors of MITF-dependent TRPM1 promoter reporter, primary screen, cell-based, SK-MEL-5, single point, luciferase; SK-MEL-5 TRPM1 promoter luciferase, 24 h; inhibition, % at 12.5 µM; actives 0.83% (n = 330,000);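 active = mean inhibition across replicates of 60% or more, whatever share of single replicates reaches that level; inconclusive = some that reach 60%, reason not given; inactive = mean inhibition across replicates below 60%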
Peg3 prom inh = Peg3 promoter-driven luciferase inhibitors, primary screen, cell-based, HeLa, luciferase luminescence; HeLa PEG-Prom luciferase reporter, overnight; inhibition, % at 20 µM; actives 1.7% (n = 360,000); AID 588405, 2011;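 active = inhibition of at least 50% at 20 µM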
TROY signal inh = inhibitors of TROY-driven NF-kB signaling, primary screen, Q293 LMP1-TROYcd cells, NF-kB luciferase, uHTS; Q293 LMP1-TROYcd NF-kB luciferase reporter, 4 h; inhibition, % at 10 µM; actives 0.98% (n = 360,000); AID 1347056, 2019;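 active = compounds whose plate-normalised and pattern-corrected inhibition of the luciferase reporter signal at the single screening dose is 50% or more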
LMP1 NFkB inh = EBV LMP1-driven NF-kappaB luciferase reporter inhibitors, primary screen, cell-based, luminescence, single point | LMP1-induced NF-kappaB luciferase reporter cells | inhibition, % at 12.5 µM | actives 0.69% (n = 350,000); in the data active = inhibition above about 41%; inconclusive = no clear call, values can overlap the other calls
HIF-2a block = HIF-2a reporter inhibitors, primary screen, luminescence, 786-0 RCC cells. AID 624352, 2012. inhibition, % at 18.8 µM. actives 0.72% (n = 360,000). 786-0 RCC cells HIF-2a reporter, luciferase luminescence, overnight;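 active = inhibition of the luminescence signal of 40% or more relative to plate controls, in a single-dose primary screen at 18.75 µM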
Mdm2 MdmX conf = retested Mdm2-MdmX interaction blockers, confirmation, cell-based, luminescence, single concentration, set 2 | shares compounds with HIF-2a block | SaOS-2 split-luciferase Mdm2/MdmX complementation | inhibition, % at 8 µM | actives 99% (n = 740) | AID 504601, 2011;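 active = mean inhibition of the luminescence signal across two replicates at or above 26 percent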
Target sequence (O15151 whole entry, looked up): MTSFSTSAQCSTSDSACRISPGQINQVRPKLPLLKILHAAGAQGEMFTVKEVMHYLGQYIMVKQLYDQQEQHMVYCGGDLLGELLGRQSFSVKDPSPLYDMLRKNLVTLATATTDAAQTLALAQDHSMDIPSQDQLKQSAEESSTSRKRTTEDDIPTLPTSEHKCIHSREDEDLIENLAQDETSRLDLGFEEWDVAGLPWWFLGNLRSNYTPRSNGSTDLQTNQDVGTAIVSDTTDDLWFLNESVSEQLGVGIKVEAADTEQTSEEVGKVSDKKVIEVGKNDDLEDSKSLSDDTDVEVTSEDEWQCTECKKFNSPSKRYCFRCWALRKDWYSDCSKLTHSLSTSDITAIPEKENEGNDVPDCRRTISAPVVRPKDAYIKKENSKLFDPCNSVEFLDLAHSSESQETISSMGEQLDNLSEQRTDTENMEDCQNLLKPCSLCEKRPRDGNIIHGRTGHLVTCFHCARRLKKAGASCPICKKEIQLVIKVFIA
Target sequence (Q00987 whole entry, looked up): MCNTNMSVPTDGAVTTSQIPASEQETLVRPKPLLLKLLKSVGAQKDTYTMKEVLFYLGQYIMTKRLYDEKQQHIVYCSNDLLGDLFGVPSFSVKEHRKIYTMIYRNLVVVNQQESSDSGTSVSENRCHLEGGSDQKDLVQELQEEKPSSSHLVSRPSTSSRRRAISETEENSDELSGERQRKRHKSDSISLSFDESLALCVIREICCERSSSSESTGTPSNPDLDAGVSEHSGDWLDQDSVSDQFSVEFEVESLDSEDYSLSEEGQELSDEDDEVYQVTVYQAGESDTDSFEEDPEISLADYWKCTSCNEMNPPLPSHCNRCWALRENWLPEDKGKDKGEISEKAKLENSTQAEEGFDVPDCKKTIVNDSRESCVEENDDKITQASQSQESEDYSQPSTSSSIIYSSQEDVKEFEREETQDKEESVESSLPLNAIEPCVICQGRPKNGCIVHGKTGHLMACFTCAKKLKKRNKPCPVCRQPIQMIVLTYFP
HIF-2a conf = HIF-2a reporter inhibitor retest, confirmation, luminescence, 786-0 RCC cells; shares compounds with HIF-2a block; HIF-2a luciferase reporter luminescence, overnight; inhibition, % at 18.8 µM; actives 56% (n = 1,800);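 active = mean inhibition across four replicates of at least 40 percent at the single tested concentration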
HIF-1a counter = HIF-1a luciferase reporter signal reduction – MiaPaCa-2 cells, single concentration, counter-screen for HIF-2a inhibitor project, confirmation; shares compounds with HIF-2a block; MiaPaCa-2 HIF-1a luciferase reporter, desferoxamine, overnight; inhibition, % at 18.8 µM; actives 72% (n = 1,800); AID 651589, 2012;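 active = mean inhibition of the reporter signal across four replicates at the single tested dose of 50% or more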
Of the large screens only hits and unclear results are named; the others gave an inactive call (follow-up assays come after a bar, where shown). Only some compounds are listed: those with a hit (about 4% of all), similar ones and a draw of the others.

Cc1ccccc1N(Cc1cc(=O)[nH]c2ccccc12)C(=O)C(C)C	none
O=C(N[C@@H](Cc1ccccc1)C(=O)N[C@@H](Cc1ccccc1)C(=O)O)OCc1ccccc1	none
CCOC(=O)C1CCN(C(=O)Nc2ccc3snnc3c2)CC1	HIF-2a block 52 | HIF-2a conf 50 | HIF-1a counter inactive
COc1cccc(-c2nnc(SCc3ccc(C#N)cc3)n2Cc2ccco2)c1	HIF-2a block 44.0 | HIF-2a conf inactive | HIF-1a counter inactive
O=C(Nc1ccc(Cl)cc1Cl)c1cccc(N2C(=O)C=CC2=O)c1	Peg3 prom inh 108, HIF-2a block 44 | HIF-2a conf 80 | HIF-1a counter inactive
CCOC(=O)CCS(=O)(=O)c1nc(-c2ccccc2)cc(C(F)(F)F)n1	TWEAK-Fn14 inh 84, TRPM1 prom inh 85, Peg3 prom inh 114, HIF-2a block 94 | Mdm2 MdmX conf 103
COc1ccc(CN2CC(C(=O)N3CCOCC3)CC2=O)cc1 (stereo not drawn)	none
CC[C@H](C)Cc1cn([C@@H](CCCCN)C(=O)NCCCCCCCCCCC(=O)N2CCNCC2)nn1	none
COc1ccc(-n2ncc(Cl)c(Cl)c2=O)cc1	TWEAK-Fn14 inh 98, Peg3 prom inh 105, TROY signal inh 56, HIF-2a block 95 (no result: TRPM1 prom inh, LMP1 NFkB inh) | Mdm2 MdmX conf 102 | HIF-2a conf 96 | HIF-1a counter 107
CCOC(=O)c1c(C(F)(F)F)cc(-c2ccc(F)cc2)nc1C	none
COC(=O)c1cc(C(=O)c2ccc(C(C)(C)C)cc2)c[nH]1	none
Cc1ccc(S(=O)(=O)N2C(c3ccccc3)CC(=O)C3CN(S(=O)(=O)c4ccc(Cl)cc4)C(c4ccccc4)CC32)cc1 (stereo not drawn)	none (no result: TWEAK-Fn14 inh, TRPM1 prom inh, Peg3 prom inh, TROY signal inh, LMP1 NFkB inh)
Cc1ccc(S(=O)(=O)c2ncccc2[N+](=O)[O-])cc1	TWEAK-Fn14 inh 95, TRPM1 prom inh 77, Peg3 prom inh 102, TROY signal inh 53, HIF-2a block 72 | Mdm2 MdmX conf 100 | HIF-2a conf 47 | HIF-1a counter inactive
CC(=O)Nc1ccc(OCc2cccc3ccccc23)cc1	HIF-2a block 88 | HIF-2a conf 97 | HIF-1a counter 90
O=C(NCc1cccnc1)/C(=C/c1ccc(-c2cccc(Cl)c2)o1)S(=O)(=O)c1ccccc1	TWEAK-Fn14 inh 58, HIF-2a block 43 | Mdm2 MdmX conf 103 | HIF-2a conf inactive | HIF-1a counter inactive
Cn1nnnc1Sc1ncnc2scc(-c3ccccc3Br)c12	Peg3 prom inh 79, HIF-2a block 49 | HIF-2a conf inactive | HIF-1a counter 75
CCC(c1nnnn1-c1ccc2c(c1)OCCO2)N1CCN(Cc2c(F)cccc2Cl)CC1 (stereo not drawn)	none (no result: TRPM1 prom inh, Peg3 prom inh, LMP1 NFkB inh)
CC(=O)Nc1ccc(NC(=O)c2c([N+](=O)[O-])c(C(C)(C)C)nn2C)cc1	HIF-2a block 60 | HIF-2a conf 67 | HIF-1a counter inactive

Assay outcomes deposited in PubChem BioAssay by several laboratories.
